The source of these data is PubChem BioAssay AID602476 (National Center for Advancing Translational Sciences (NCATS), 2012).

Inconclusive results are not listed. Calls of active or inactive are those of the source. Calls come from the whole dose curve; as a rule, active = well fitted activation curve with a large enough effect; inconclusive = small, poorly fitted or top-dose-only effect; inactive = flat fitted curve, though single readings scatter.

The assay in a line: FLuc inhibitory activity for the follow-up compounds in a cell-based translational read-through assay. The settings on record: GripTite 293 FLucUGA read-through, luminescence, 48 h; series mostly up to 38.3 µM; activation (read-through/stabilization): at the top concentration. An excerpt: NCGC Assay Overview: Firefly (Photinus pyralis) luciferase is one of the most commonly used transcriptional reporters. It is considered one of the more dynamically responsive reporters - that is, responsive to changes in reporter transcription - as it requires no post-translational modifications and is enzymatically active directly after protein synthesis (Wood, 1998). With no endogenous expression in mammalian cells and without the requirement of external excitation, it offers very little background signal, thus generally providing excellent signal to background for most assays. Previous profiling work to determine the prevalence of compounds that affect FLuc enzymatic activity (PubChem AID 411) identified that ~3% of the MLSMR library (then at ~72K) inhibited FLuc (Auld et al., 2008). […] Of the compounds identified in this profile that inhibited FLuc, 151 compounds were selected for further analysis, in an effort to better understand their mode of inhibiting FLuc. The assay described here was to determine the activity of the compounds in a cell-based firefly luciferase reporter gene assay originally designed to identify compounds that enchanced translational read-through of a FLuc cDNA that contained a premature stop codon (Auld et al., 2009; Auld et al., 2010). Compounds that enhance translational read-through or compounds that stabilize FLuc intracellularly are identified as active compounds in the assay.
NCGC Assay Protocol Summary: Reagents: Transient transfection of FlucUGA construct: TransFast Transfection Reagent (Promega #E2431); FLucUGA construct (refer to Auld et al., 2009) #GripTite 293 MSR Cell Line (Invitrogen #R795-07) #Complete growth media: DMEM (Invitrogen #11965), 10% HIFBS, 0.1mM MEM NEAA, 5mL/L pen-strep (of 5000U/mL stock), 600ug/mL Geneticin #Assay media: DMEM without phenol red (Invitrogen #21063), 5% charcoal-stripped HIFBS (Hyclone #SH30071.03), 0.1mM MEM NEAA In-house detection reagent: 300mM Tris-HCl, 300mM Trizma base, 300mM MgCl, 1% Triton-X100, 5mM DTT, 500uM Coenzyme A trilithium salt (Sigma #C3019),450uM ATP (Sigma #A7699), 1mM D-luciferin sodium salt monohydrate (Biosynth #L8240) Control compounds used were two known firefly luciferase inhibitors (3-(5-(3-chlorophenyl)-1,2,4-oxadiazol-3-yl)benzoic acid and 5-(2-fluorophenyl)-3-phenyl-1,2,4-oxadiazole), and DMSO. Assay Summary: Transient transfection of FlucUGA construct: Day 1: GripTite cells were plated in T175 flasks at a density of 1.75 x 10^7 cells/T175 flask in complete growth media without Geneticin and allowed to grow ON in a 37 degrees Celsius incubator. Day 2: Cells in T175 flask were transfected - with 10ug of DNA and 30uL Transfast in 12mL complete growth media without serum and without Geneticin for 4 hours at 37 degrees Celsius. After incubation, cells were trypsinized, spun down, and resuspended to a concentration of 3.3 x 10^5 cells/mL in assay media. 6uL of cells in assay buffer were dispensed at 2000cells/well (3.3 x 10^5 cells/mL) into Greiner solid-white TC-treated 1536-well plates using a Multidrop Combi (Thermo Fisher Scientific). Plates were incubated for one hour at 37 degree Celsius, 95% humidity, 5% CO2. These assay plates were then treated with 23nL of compound or DMSO using a Kalypsys pin tool, which allows for delivery of a 12-point titration of each compound to the assay plate, with a final compound concentration ranging from approximately ~38uM to 0.2nM. Assay plates were then incubated for 48 hours. After incubation, plates were washed three times with DPBS (7uL/well). After the third wash, 6uL of DPBS was added to each well. 3uL of 3X luciferase detection reagent was then added to each well using a flying reagent dispenser (FRD). After a 15 minute incubation to allow for cell lysis, luciferase activity was measured using a ViewLux CCD imager (PerkinElmer), with an average exposure time of 2-12 seconds.
`COc1ccc(NS(=O)(=O)c2cccc(C(=O)Nc3ccccc3C(=O)O)c2)cc1`: the “activation (read-through/stabilization)” value was 10.6% (inactive). Still for that read-out and setting: the same measure for `COc1cccc(OC)c1C(=O)Nc1cccc(C(=O)Nc2cccc(C(=O)O)c2)c1`: 4.55% (inactive); for `O=C(O)c1cccc(NC(=O)c2ccc(S(=O)(=O)c3ccccc3)cc2)c1`: 19.9% (inactive); for `Cc1cccc(C(=O)Nc2ccc(-c3nc4ccccc4s3)cc2Cl)c1`: -2.98% (inactive). Regarding `O=C(Cc1ccccc1)Nc1ccccc1C(=O)Nc1ccc(C(=O)O)cc1`, the “activation (read-through/stabilization)” value was 2.61% (inactive). In the case of `COc1ccc2nc(NC(=O)c3cnccn3)sc2c1`, the Potency is 565 nM (active). For `O=C(Nc1ccccc1C(=O)O)c1cccc(NC(=O)c2ccc(Br)o2)c1`, the “activation (read-through/stabilization)” value is -0.434% (inactive). In the case of `O=C(Nc1ccccc1C(=O)O)c1cc(S(=O)(=O)NCc2ccccc2)ccc1Cl`, the “activation (read-through/stabilization)” value is -0.131% (inactive). With `CC(C)C(=O)Nc1cccc(C(=O)Nc2ccccc2C(=O)O)c1`, the “activation (read-through/stabilization)” value is -3.96% (inactive). On the same count and under the same terms, the same measure for `O=C(O)c1ccc(NC(=O)c2cccc(NC(=O)c3cccs3)c2)cc1`: 5.6% (inactive).

For `CN(C)S(=O)(=O)c1ccc(C(=O)Nc2cccc(C(=O)O)c2)cc1`, the “activation (read-through/stabilization)” value is 16.7% (inactive). The same measure, in the same setting: the same measure for `CCCOc1cccc(C(=O)Nc2ccc(-c3nc4ccccc4s3)c(Cl)c2)c1`: -1.76% (inactive); for `O=C(Nc1ccccc1C(=O)O)c1ccc(NC(=O)C2CC2)cc1`: 6.5% (inactive); for `Cc1ccc(NS(=O)(=O)c2ccc(Cl)c(C(=O)Nc3cccc(C(=O)O)c3)c2)cc1`: 2.91% (inactive).

`O=C(Nc1ccccc1C(=O)O)c1cccc(C(=O)Nc2ccccc2C(=O)O)c1`: the “activation (read-through/stabilization)” value is -0.133% (inactive). For `O=C(O)c1cccc(NC(=O)c2ccccc2NC(=O)c2ccco2)c1`, the “activation (read-through/stabilization)” value is 3.39% (inactive).
